Screens (PubChem BioAssay)
In the library only some 12% were active in any assay of this set; here they are far more common.
L3MBTL1 block: blocks human L3MBTL1 | AID 485360 | 230,000 tested, 0.66% active | Potency, µM (series often up to 57.1 µM), without a hit: at the highest dose activity, negative = inhibition, hits mostly inhibitors | AlphaScreen L3MBTL1–H3K9me1 peptide binding; further: on the % scale 0 is the no-effect control and ±100 the full control effect; nearly all actives have a fitted effect of over 60% in size
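AlphaScreen proximity signal between nickel-chelate acceptor and streptavidin donor beads (final 10 ug/mL) reports binding of 50 nM L3MBTL1 to 75 nM biotin-H3 K9me1 peptide; complex incubated with compounds 30 min at room temperature; cefsulodin titration as control.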
G9a block: G9a (human) methyltransferase inhibition; 350,000 tested, 8.8% active; Potency, µM (titrated, usually from 102 µM), without a hit: top-dose activity, negative = inhibition, hits mostly inhibitors; G9a H3K9 monomethylation, AlphaScreen, 2 h; AID 504332; further: on the % scale 0 is the no-effect control and ±100 the full control effect; nearly all actives have a fitted effect of over 75% in size
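AlphaScreen read-out: biotin-H3K9 peptide (500 nM) methylation by 20 nM enzyme with 20 uM SAM, 2 h at room temperature after 15 min compound preincubation; anti-monomethyl H3K9 antibody plus donor/acceptor beads, 10 min dark.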
HP1b chromo inh: blocks HP1-beta chromodomain binding to methylated histone tails. AlphaScreen HP1-beta / biotin-H3K9me3 peptide binding. Potency, µM (top dose mostly 114 µM), inactives show at the top dose activity change, negative = inhibition, hits mostly inhibitors. 390,000 tested, 0.56% active. AID 540317; further: nearly all actives have a fitted effect of over 70% in size
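AlphaScreen: HP1-beta (50 nM) preformed 30 min with biotin-H3(1-18)K9me3 peptide (50 nM) in PBS pH 7.4, 0.01% Tween-20. Compound added for 30 min at RT, then streptavidin donor/nickel chelate acceptor beads (10 ug/mL) for 30 min.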
Sfp PPTase inh: Sfp phosphopantetheinyl transferase inhibition; Q9F4F7; 310,000 tested, 3.5% active; AID 1490; Biochemical Sfp PPTase activity, qHTS; Potency, µM, inactives show largest response in the series, negative = inhibition, usual class: inhibitors;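 further: the enzyme is Sfp with the accession as filed and its product quenches rhodamine fluorescence; 0% = enzyme reaction without inhibitor and -100% = no enzyme wells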
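Buffer: 50 mM Hepes-Na pH 7.6, 10 mM MgCl2, 0.01% Nonidet P-40, 0.01% BSA. Enzyme 15 nM, pre-exposed to compound 15 min; substrates then added and fluorescence change tracked over 30 min.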
JMJD2A Tudor inh: inhibitors of human JMJD2A Tudor domain. 390,000 tested, 4.4% active. AID 504339. Potency, µM (series often up to 114 µM), inactives show top-dose activity change, negative = inhibition, actives largely listed as inhibitors. AlphaScreen JMJD2A-Tudor / H3K4me3 peptide binding; further: on the % scale 0 is the no-effect control and ±100 the full control effect; nearly all actives have a fitted effect of over 50% in size
BAZ2B block: BAZ2B (human) inhibition. Potency, µM (top dose mostly 114 µM), without a hit: at the highest dose activity change, negative = inhibition, hits mostly inhibitors. AlphaScreen BAZ2B-H3K14Ac peptide displacement. Q9UIF8. 360,000 tested, 4.4% active; further: on the % scale 0 is the no-effect control and ±100 the full control effect; nearly all actives have a fitted effect of over 60% in size
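Compounds, titrated to a top concentration of 110 uM, were incubated 30 min at room temperature with preformed BAZ2B/acetyl-K14 H3 peptide complex (50 nM each). Proximity signal was measured by AlphaScreen after 20 min with beads.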
The depositor's hits bear a star; ? = inconclusive; / = not tested or not shown; [ ] = remark or other dose. The call rests on the fitted dose curve; in most records, active means well fitted curve in the direction sought with a large enough effect; inconclusive means small, poorly fitted or top-dose-only effect, or another doubt; inactive means no such curve, though single readings can be large; an effect the other way counts as inactive or inconclusive. Potency means the concentration at half of the fitted maximal effect.

SMILES | L3MBTL1 block | G9a block | HP1b chromo inh | Sfp PPTase inh | JMJD2A Tudor inh | BAZ2B block
O=C(O)COc1cccc2c1CCC=C2CCO/N=C(\c1ccccc1)c1cccnc1 | / | / | / | -5.8% | / | /
O=S(=O)(c1ccc(NC(=S)NN=C2CCCCC2)cc1)N1CCOCC1 | 8.2% | 6.31µM* | 11.6% | -39.1% | 28.2µM* | -22.8%
CCOC(=O)c1cc(S(=O)(=O)NCc2cccc(Cl)c2)[nH]n1 | / | 3.55µM* | 12.2%[57 µM] | / | -30.4% | 50.1µM*
CC(=O)NC1Sc2ccccc2N=C1c1ccccc1 (stereo unspecified) | / | ? | ? | 15.8µM* | 50.1µM* | -4.1%
Cc1nnnn1/C(=C\c1ccccc1)C(=O)OCC(=O)NC1CCCCC1 | 3.0% | 50.1µM* | 9.1% | / | -15.2% | 11.0%
O=C(CSc1nc(-c2ccccc2)cs1)Nc1ccccc1[N+](=O)[O-] | ? | ? | ? | 3.1% | ? | 25.1µM*
CCOC(=O)c1cc2c(=Cc3ccc(N(C)C)cc3)c3ccccc3n2[n+]1C | / | / | 50.1µM* | / | 25.1µM* | /
CC(=O)OC1CC[C@@]2(C)C(=CC[C@H]3[C@@H]4CC[C@H](C(C)=O)[C@@]4(C)CC[C@@H]32)C1 (stereo partly specified) | / | / | / | 5.2% | / | /
CCOC(=O)CSc1nc(C)cc(C)c1C#N | / | ? | 34.2% | 56.2µM* | -19.6% | 1.5%
O=C(CC1C(=O)NCCN1Cc1ccccc1C(F)(F)F)NC1CCCC1 (stereo unspecified) | / | 44.7µM* | 39.4% | -9.3% | -9.0% | -18.5%
CCC1=C([N+](=O)[O-])C(c2ccc3c(c2)OCO3)NC(=O)N1 (stereo unspecified) | -1.1% | / | 6.9% | 2.8% | -10.2% | 11.3%
CCC1=NN(C(=O)c2ccc(Cl)cc2)C(O)(c2ccccc2)C1 (stereo unspecified) | ? | / | 16.1% | 8.8% | -31.6% | 50.1µM*
COc1cc(C(=S)N(C)C)ccc1O | 2.2% | 6.31µM* | ? | 39.8µM* | -18.5%[11.4 µM] | -1.9%
CCOCCCNC(=O)C(NC(=O)c1ccccc1O)c1ccc(C)cc1 (stereo unspecified) | / | 5.62µM* | 41.4% | 9.5% | -1.0% | -2.7%
CN(C(=S)NC1=CCS(=O)(=O)C1)C1CCCCC1 | / | 10µM* | 32.2% | -18.6% | -4.5% | -0.2%
N#CC1=C(N)C2=CCCC[C@H]2[C@H](c2cccc(F)c2)C1(C#N)C#N | -2.4% | -7.7%[59 µM] | 7.7% | 9.6% | -21.5% | 1.0%
Cc1ccsc1C(=O)NC1CCCN(Cc2ccc(Cl)cc2)C1 (stereo unspecified) | / | / | 9.9% | 7.9% | ? | -5.6%
O=C(Nc1ccc(F)c(Cl)c1)N1CCC(CN2CCOCC2)CC1 | / | -6.2%[59 µM] | 14.2% | / | -15.5% | 6.1%
CCCCn1c(N)c(N(CC(C)C)C(=O)C2CCN(C(=O)c3ccc(Cl)cc3)CC2)c(=O)[nH]c1=O | 4.8% | ? | 48.0% | / | -4.8% | -1.9%
O=C(NC1CCCCCC1)c1ccc2c(c1)sc1nc(-c3ccc(F)cc3)cn12 | / | -18.6%[59 µM] | 33.9% | / | -8.2% | -24.7%
COc1ccc(CNc2nc3nc(C)c(Cl)c(=O)n3[nH]2)cc1 | -1.6% | 56.2µM* | 84.0% | 11.2% | -2.9%[11.4 µM] | -18.9%
COc1ccc(C(C(=O)NC2CCCCC2)N(C(=O)c2ccco2)c2ccccc2C(C)=O)cc1OC (stereo unspecified) | / | -1.4% | 17.5% | -2.5% | -19.0% | -8.9%
C=CCn1c(SCC(C)=O)nnc1-c1cc(-c2ccccc2)sc1N | -4.5% | 11.2µM* | -22.5% | -4.3% | ? | ?
COCCN1Cc2cccc(C(=O)N3CCN(c4cc(C)ccc4C)CC3)c2C1=O | / | 44.7µM* | 25.6% | -16.7% | -28.6% | 6.0%
COc1ccccc1CNC(=O)C(CC(C)C)NC(=O)C1CCC(C)CC1 (stereo unspecified) | / | 0.3% | 46.2% | -1.6% | -5.7% | ?
SMILES | L3MBTL1 block | G9a block | HP1b chromo inh | Sfp PPTase inh | JMJD2A Tudor inh | BAZ2B block
Cc1ccc(CNc2nc3ccccc3n2C)cc1 | 1.8% | 26.2%[59 µM] | 34.2% | -1.3% | -14.3% | -2.6%
COc1ccc(OC)c(Cc2nnc(CCC(=O)NCc3ccc(C)s3)o2)c1 | -9.7% | 25.1µM* | 9.6% | 0.1% | -9.0% | ?
O=C(NNC(=S)Nc1ccc(Cl)c(Cl)c1)c1ccccn1 | -91.4% | / | -1.6% | 7.1% | 25.1µM* | 4.47µM*
Cc1ccc(S(=O)(=O)n2c(N)nc3ccccc32)cc1 | 1.1% | 50.1µM* | 12.5% | 8.8% | -19.2% | -26.7%
COc1cccc(Nc2nc(NCCO)c3ccccc3n2)c1 | / | ? | 11.0% | 20µM* | -34.6% | -11.6%
COc1ccc([N+](=O)[O-])cc1NC(=O)CSCc1ccccc1 | -4.5% | -21.2% | -4.9% | -10.6% | -28.2% | 2.4%
CCCN1CNc2c(c(=O)[nH]c(=S)n2CCc2ccsc2)C1 | / | / | 30.9% | / | -7.5% | /
Cc1c(Cl)cccc1NC(=S)Nc1ccc(S(=O)(=O)Nc2ncccn2)cc1 | 1.3% | / | -5.9% | / | -22.2% | /
CCOC(=O)/C=C/C(=O)Nc1ccc(S(=O)(=O)N(C)c2ccccc2)cc1 | / | 44.7µM* | 7.6% | 14.4% | -29.3% | -17.5%
CCCOc1cccc(C(=O)NC(=S)Nc2ccccc2)c1 | -8.1% | -0.6%[59 µM] | ? | -9.9% | ? | ?
Cn1c(=O)c(C(N)=S)cn(-c2ccccc2)c1=O | / | ? | 42.9% | 16.1% | 5.0% | -1.0%
CC(C)(O)C(=O)N=Nc1c(O)[nH]c2ccccc12 | 54.1% | -9.9%[12.7 µM] | 30.6% | 4.9% | -5.3%[11.4 µM] | -3.8%
O=C(CSCc1ccccc1)Nc1cc([N+](=O)[O-])ccc1F | -15.5% | 31.6µM* | 32.6% | -6.4% | -28.3% | ?
Cc1ccc(C(=O)N/C(=C/c2ccco2)C(=O)NCc2ccco2)cc1 | / | 44.7µM* | 3.3% | -26.8% | -23.2% | -16.1%
O=C(Nc1ccc(Cl)c(C(=O)N2CCOCC2)c1)c1ccccc1 | / | 44.7µM* | 31.7% | 27.2% | -3.9% | 0.7%
COCCn1c(=S)[nH]c2sc3c(c2c1=O)CCC(C)C3 (stereo unspecified) | / | 20µM* | 14.8% | -5.4% | -21.9% | -5.0%
COC(=O)[C@H]1[C@@H](C)N(CCc2cc(OC)c(OC)c(OC)c2)C(=O)N[C@H]1c1ccccc1 | / | / | 22.7% | 3.0% | -6.4% | /
COc1ccccc1C(=O)Nc1ccc(-c2cc(C(F)(F)F)nn2-c2ccccc2)cc1 | / | 3.1%[59 µM] | 33.7% | / | -0.7% | -7.5%
CCOc1ccccc1C1C(C#N)=C(N)SC(N)=C1C#N | -3.2% | ? | 1.5% | 44.7µM* | 79.4µM* | 1.8%
Cc1ccncc1CNC(=O)c1ccccc1 | / | / | -3.6% | / | -14.5% | /
